# Hits are enriched below; roughly 3.8% of the tested compounds scored in any of these assays.
# SUMO Mot1 rescue: SUMOylation pathway inhibition by Mot1-301 growth rescue. S. cerevisiae Mot1-301 growth rescue, ATP luminescence, 38.5C; percent above DMSO median, 100 means doubled. growth rescue, % at 18.8 µM. actives 1% (n = 320,000). AID 2716;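 active = every valid replicate shows activation above 250% relative to neutral control wells; inactive = the rest, any valid replicate at or below 250%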;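 also: OY570 slx delta 5 strain wells were the positive control but not used for scaling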
# CR mimetic SO: lowers age-related superoxide in aged yeast cells. S. cerevisiae aged cells, superoxide DHE fluorescence; stronger effect = lower value. superoxide response (% of plate mean), % at 10 µM. actives 0.18% (n = 330,000). AID 2690;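 active = superoxide response under a set limit, about three screen SD below normal, cut at about 65% in these data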;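 also: yeast aged for seven days with compound at 30 °C before DHE staining; 100% = average MFI of all compound-treated wells on the plate with controls excluded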
# FAS-TE inh: inhibitors of human fatty acid synthase thioesterase domain; P49327; actives 0.67% (n = 360,000); inhibition, % at 15 µM; recombinant FAS-TE, OMFH fluorogenic substrate, fluorescence endpoint;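 active = compounds whose normalised, plate-corrected inhibition of enzyme fluorescence in the single-dose primary screen is 50% or more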;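 also: 0% = DMSO with enzyme and 100% = substrate without enzyme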
# MPTP block: permeability transition pore inhibition; actives 1.4% (n = 360,000); isolated mouse mitochondria, Ca2+ swelling absorbance, 30 min; inhibition, % at 10 µM;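 active = inhibition of 50% or more, scaled per plate between neutral and stimulator controls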;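 also: 0% = DMSO wells given calcium and 100% = 1 mM EGTA wells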
# aDG glyco act: alpha-DG glycosylation activation; Pro5-aDG cells, alpha-DG glycosylation AlphaScreen (IIH6); 0% Pro5, 100% B10-LARGE cell signal; activation, % at 10 µM; actives 0.22% (n = 360,000); AID 624168;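 active = activation of at least 8% versus controls, or a plate z-score of at least 8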;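 also: Pro5 are CHO cells carrying HIG-tagged alpha-DG that lacks glycosylation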
# Cardio protect: protects H9c2 cardiomyocytes from peroxide injury; H2O2 injury protection, ATPLite, 2 h; protection from H2O2 cell death, % at 20 µM; AID 588492; actives 0.63% (n = 360,000);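 active = compounds giving at least 50% protection of heart cells from peroxide-induced death in the single-dose screen, raw or plate-pattern-corrected value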;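 also: 0% = DMSO wells with peroxide and 100% = DMSO wells without peroxide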
# FAS-TE inh conf: confirmation of human fatty acid synthase thioesterase inhibitors; shares compounds with FAS-TE inh; recombinant FAS-TE, OMFH fluorogenic substrate, fluorescence; inhibition, % at 15 µM; actives 45% (n = 2,300); AID 624325;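 active = compounds inhibiting the enzyme by at least 50% at 15 µM in any one of the replicates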;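 also: 0% = enzyme with DMSO only and 100% = wells lacking enzyme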
# Numbers without * were called inactive; / = no result given.
SMILES,SUMO Mot1 rescue,CR mimetic SO,FAS-TE inh,MPTP block,aDG glyco act,Cardio protect,FAS-TE inh conf
CC1(C)CC(=O)C=C(C(=O)N2CCCC(C(=O)c3cccc(C(F)(F)F)c3)C2)O1 (stereo not given),32,90,-6,1,0,-2,/
O=C(Nc1cnn(C23CC4CC(CC(C4)C2)C3)c1)c1cnn2c(C(F)(F)F)cc(-c3ccco3)nc12,17,96,61*,1,-1,32,-1
O=C1CSC(c2ccc(F)cc2)N1c1ccccc1F (stereo not given),-16,95,1,-1,0,10,/
O=C1c2ccc(Cl)cc2S(=O)(=O)c2cccc(C(=O)N3CCC(Cc4ccccc4)CC3)c21,-23,106,84*,0,0,-4,27
COc1ccc(-c2cc([N+](=O)[O-])ccc2OCC(=O)N(C)CC(=O)Nc2ccc(C)cc2)cc1,/,/,60*,0,0,-4,64*
Cc1ccc(C)c(NC(=O)c2cccc(Oc3ccc([N+](=O)[O-])cc3Cl)c2)c1,2,120,36,35,0,-11,/
CCOC1=C2[C@H](c3ccccc3F)N(S(=O)(=O)c3ccc(C)cc3)C[C@H]2n2c(=O)n(-c3ccccc3)c(=O)n2C1,/,/,75*,1,0,2,8
Nc1ccc(C(=O)OCC(=O)N2c3ccccc3Sc3ccccc32)cc1[N+](=O)[O-],21,128,66*,2,0,-1,24
CN1C(C(=O)NCc2cccc(Br)c2)CC2Cn3c(nc4cc(Cl)c(Cl)cc43)C21 (stereo not given),295,96,57*,0,1,-16,44*
COC(=O)c1cccc(NC(=S)Nc2ccccc2Cl)c1,-2,103,-2,9,0,3,/
CCOC1=C2[C@H](c3cccc(Cl)c3)N(S(=O)(=O)c3ccc(C)cc3)C[C@H]2n2c(=O)n(-c3ccccc3)c(=O)n2C1,/,/,70*,0,1,-1,21
Cc1cc(NC(=O)CSc2nc(-c3ccco3)cc(C(F)(F)F)n2)no1,/,101,-7,6,0,-6,/
Cc1ccc(S(=O)(=O)/C(C#N)=C/c2c(N3CCCCC3)nc3ccccn3c2=O)cc1,12,110,62*,6,0,-1,36
Cc1cccc(C(=O)NCCC(=O)Nc2ccc(F)c([N+](=O)[O-])c2)c1,-16,96,54*,1,0,-11,68*
CC(/C=C1\SC(=S)N(c2ccc(C(=O)O)cc2)C1=O)=C\c1ccccc1,10,98,90*,32,0,4,14
CCCCN(C(=O)c1ccc2c(c1)S(=O)(=O)N=C1CCCCCN12)c1c(N)n(CCCC)c(=O)[nH]c1=O,248,105,-3,1,0,2,/
COc1cccc2cc(C(=O)NCCC3=CCCCC3)c(=O)oc12,22,139,59*,2,0,0,27
Cc1nn(-c2ccccc2)c(N2CCCC2)c1/C=N/NC(=O)c1cccc(S(=O)(=O)Nc2ccc(Cl)cc2)c1,/,100,50*,20,0,-8,20
O=C(NC12CC3CC(CC(C3)C1)C2)c1cc([N+](=O)[O-])ccc1Cl,4,97,59*,0,0,6,26
CCOC1=C2[C@H](c3ccccc3Cl)N(S(=O)(=O)c3ccc(C)cc3)C[C@H]2C(C#N)(C#N)C(C#N)(C#N)C1,/,/,76*,-7,0,8,14
CC(O)(C#CCN1CCCCC1)c1ccccc1 (stereo not given),-1,81,-6,-1,0,2,/
Cc1ccc(CC(=O)NCCN2CCOCC2)cc1,5,103,-3,0,0,2,/
CCCCn1c(N)c(N(CC(C)C)C(=O)c2cc(-c3ccc(OC)cc3)nc3ccccc23)c(=O)[nH]c1=O,/,/,1,-1,0,6,/
Cc1ccc(S(=O)(=O)N2CCN(c3ccnc4cc(Cl)ccc34)CC2)cc1,-20,96,64*,24,4,-27,1
NC(=O)[C@H]1CC2(CC(c3cccc(NC(=O)COc4ccc(Cl)cc4)c3)=NO2)CN1C(=O)CC(c1ccccc1)c1ccccc1 (stereo not given in full),-8,121,64*,1,0,1,29
SMILES,SUMO Mot1 rescue,CR mimetic SO,FAS-TE inh,MPTP block,aDG glyco act,Cardio protect,FAS-TE inh conf
CC(C)(C)c1ccc(C(=O)NCCC(=O)Nc2cc(Cl)ccc2N2CCOCC2)cc1,-11,100,67*,-2,0,-7,67*
Cc1ccccc1S(=O)(=O)N1[C@@H](c2ccc(Cl)cc2)C(C(=O)O)=CC[C@H]1c1ccc(Cl)cc1,112,97,12,1,0,-7,/
COc1ccc(S(=O)(=O)N(C)C[C@@H]2OCCCC[C@H](C)Oc3ccc(NC(=O)Nc4ccc(C(F)(F)F)cc4)cc3C(=O)N([C@H](C)CO)C[C@H]2C)cc1,/,/,85*,0,-1,-14,16
COc1ccccc1N1CCN(C(=O)C(C)NC(=O)c2cccc([N+](=O)[O-])c2)CC1 (stereo not given),-9,98,80*,0,0,-1,86*
Cc1cc(C)n2nc(C(=O)NNC(=O)c3ccccc3)nc2n1,-1,91,-2,-2,0,5,/
Cc1ccc(SCC(=O)Nc2c(Br)cnn2C)cc1,15,85,-3,14,0,-5,/
CCCNC(=O)c1cc(C2CCCCN2S(C)(=O)=O)on1 (stereo not given),/,/,-4,0,0,3,/
Cc1ccc(S(=O)(=O)N2CCOCC2)cc1C(=O)NCCN1C(=O)S/C(=C\c2ccccc2Cl)C1=O,-4,105,56*,2,0,13,31
COc1cc(NC(=O)c2cc3ccccc3cc2O)c(OC)cc1Cl,7,101,16,27,0,-21,/
CCOC(=O)C1CCN(C(=O)COC(=O)c2cc([N+](=O)[O-])ccc2N2CCOCC2)CC1,0,100,70*,7,0,19,71*
COC(=O)c1ccc(COc2cc([N+](=O)[O-])cc3cccnc23)o1,-16,191,55*,-2,0,7,57*
COc1cc(-c2cc(C(=O)N(C)Cc3ccccc3)c3ccccc3n2)cc(OC)c1OC,-1,109,16,-1,0,35,/
CCCCc1ccc(/C(C)=N/Nc2cc(N3CCOCC3)nc(C)n2)cc1,-7,95,73*,1,0,-11,20
